The record followed here is PubChem BioAssay AID430 (Sanford-Burnham Center for Chemical Genomics, 2006).

Out of some 63,000 compounds screened, about 1,100 (1.7%) were called active. Many of the other results were omitted from the sample, so actives are more common in it than they were. Results with a measured potency or affinity are listed apart. A number with no mark means an inactive call. Cut-off read from the data, not from the text of the source: active = cytotoxicity above about 50%; inactive = the rest.

This experiment in a line: HPDE-C7 pancreatic duct cell viability loss – fluorescence, HTS (AID 430).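 Note: cells exposed to compound for 48 hours before viability readout; 0% = vehicle and 100% = reference cytotoxic drug.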 The note with it: HPDE-C7 pancreatic duct cells viability, at 10 µM, stronger effect = higher value.
As to `COc1ccc(-c2noc(C)c2-c2ccc3ccccc3n2)c(O)c1`, the cytotoxicity was 48.2%. Turning to `Cc1cc(N2C(=O)C(=O)/C(=C(/O)c3ccc(F)cc3)C2c2ccc(F)cc2)no1` (stereo not given), the cytotoxicity was 23.3%. Take `CCCOC(=O)c1[nH]c2c(c1C)C(=O)CC(c1ccc(OC)c(OC)c1)C2` (stereo not given): the cytotoxicity was -5.7%. Under `Cc1[nH]c(=O)[nH]c(=O)c1NS(=O)(=O)c1ccc2c(c1)CCCC2` stands 10.1%; under `CN(C)CCCNC(=O)Cc1ccc(Br)cc1`, -3.8%. With `Cc1nc(NC(=O)c2ccco2)sc1C(=O)Nc1ccc(Br)cc1`, the cytotoxicity was 65.7% (active). As for `Cc1nc2sc3c(c2c(=O)o1)CCC3`, the cytotoxicity was 4.8%. Turning to `Cc1csc2ncc(C(=O)Nc3ccccc3Cl)c(=O)n12`, the cytotoxicity is -6.7%. For the compound `CCC(c1nnnn1Cc1ccco1)N(Cc1cc2cc(OC)ccc2[nH]c1=O)C1CCCCC1` (stereo not given), the cytotoxicity was 97.7% (active).

On to `COc1ccc(-n2nc3c(c2NC(=O)c2cc4ccccc4oc2=O)CS(=O)(=O)C3)cc1`, for which the cytotoxicity was -14.8%. As for `O=C(CN1CCc2ccccc2C1)Nc1ccccc1N1CCCCCC1`, the cytotoxicity was 93.4% (active).

As to `CN1CCN(C(=O)c2ccc3ccccc3c2)CC1`, the cytotoxicity is -15.3%. As to `COc1cc2c(=O)n(Cc3ccco3)c(=O)n(CC(=O)c3cccc(Br)c3)c2cc1OC`, the cytotoxicity is 55% (active). Regarding `CCOC(=O)C1C(=O)CC(C)(O)C(C(=O)OCC)C1c1ccccc1OC` (stereo not given), the cytotoxicity was -17.4%. Under `C/C(=C\c1ccco1)C1C(C#N)=C(N)OC2=C1C(=O)CC(C)(C)C2` (stereo not given) stands -2%; under `Cc1ccccc1OCc1nc(-c2ccccc2)no1`, -12.2%; under `CCC(C)Oc1cccc(OCCCCN2C(=O)NC(C)(C)C2=O)c1` (stereo not given), 8.5%.

`O=C(O)c1c(-c2ccccc2)c2oc3ccccc3c2[nH]c1=O`: the cytotoxicity is 89.7% (active). Under `N#Cc1nc(-c2ccc(OCc3ccccc3)cc2)oc1NCc1cccnc1` stands 0.6%; under `COCCN(CC(=O)NCc1ccc(F)cc1)C(=O)CCC(=O)Nc1nccs1`, 3.1%; under `Cc1ccc(-c2nn(CC(=O)NCCN3CCOCC3)c(=O)c3ccccc23)cc1`, 0.5%. As for `CSCSC1=C(C#N)C(c2ccc(Cl)cc2)C(C(C)=O)=C(C)N1` (stereo not given), the figure is -18.3%; as for `N#Cc1c(N)nc2c(c1N)CC(=O)N2c1ccccc1-c1ccccc1`, 0.1%. As to `COc1cccc(C2=NOC(C(=O)NCc3ccccc3)C2)c1` (stereo not given), the cytotoxicity is 61.7% (active). As for `Cc1onc(-c2ccccc2Cl)c1C(=O)NCc1nc(-c2ccccc2)no1`, the figure is -4.2%; as for `COC(=O)C1=C(C)N(c2cccc(Cl)c2)C(=O)C1`, -4.9%; as for `CCCc1nc2sc3c(SCC(=O)NCc4ccco4)ncnc3c2c2c1CCC2`, 59% (active).

For the compound `COc1ccc(C2=CC(c3sccc3C)n3nnnc3N2)cc1` (stereo not given), the cytotoxicity is 12.4%. As to `CC1CCN(S(=O)(=O)c2ccc3[nH]c(=O)c(=O)[nH]c3c2)CC1`, the cytotoxicity is -9%. As for `O=C(CSCCSCC(=O)c1ccco1)c1ccco1`, the figure is 10.6%.
